AMA1 RON2 block = disrupts binding of P. falciparum AMA1 to RON2; AlphaScreen AMA1-biotinylated RON2 peptide binding; Potency, µM (doses to about 58.2 µM), without a hit: at the highest dose activity change, negative = inhibition, hits mostly inhibitors; 360,000 compounds, 0.2% hits;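 note: 0% = vehicle wells and -100% = peptide control; nearly all actives have a fitted effect of over 45% in size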
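AMA1 (3D7) with his tag at 25 nM final met compounds first, then biotinylated RON2 peptide at 25 nM; detection used donor plus acceptor beads, 10 µg/mL apiece, read by AlphaScreen after 30 min at room temperature.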
AmpC no deterg = AmpC beta-lactamase inhibition without detergent; P00811; AmpC nitrocefin hydrolysis, absorbance 480 nm, 0.0001% Triton; Potency, µM (top dose mostly 57.1 µM), for the others: at the highest dose activity change, negative = inhibition, actives largely listed as inhibitors; 330,000 compounds, 0.52% hits; AID 485341;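 note: plate controls were no compound for no effect and no enzyme for full effect; nearly all actives have a fitted effect of over 20% in size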
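20 mM phosphate pH 7.0 + 0.01% (detergent screen) or 0.0001% Triton X-100; 5.3 nM AmpC reagent; cpd preinc 15 min RT; nitrocefin (800 uM stock) to start; A480 q20 s × 4 min; Activity was normalised to no-enzyme and no-compound control wells.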
AmpC inh detg = inhibitors of E. coli AmpC beta-lactamase with detergent; P00811; AmpC hydrolysis of nitrocefin, absorbance 480 nm, 0.01% Triton; Potency, µM (top dose mostly 114 µM), for inactives: at the highest dose activity change, negative = inhibition, most hits filed as inhibitors; 370,000 compounds, 0.041% hits; AID 485294;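 note: 0% = no-compound wells and -100% = no-enzyme wells; nearly all actives have a fitted effect of over 25% in size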
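AmpC (5.3 nM in the dispensed reagent) in 20 mM phosphate pH 7.0 with 0.01% (detergent screen) or 0.0001% Triton X-100 was preincubated with compounds for 15 min at room temperature. Nitrocefin was then added from an 800 uM solution, and hydrolysis was followed at 480 nm.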
LmPK inhibitor = LmPK (Leishmania mexicana) enzyme inhibition; Q27686; purified LmPK, Kinase-Glo ATP luminescence, 1 h; Potency, µM (series often up to 57.5 µM), for the others: at the highest dose activity change, negative = inhibition, actives largely listed as inhibitors; 290,000 compounds, 0.37% hits
Target sequence (Q27686 whole entry, looked up): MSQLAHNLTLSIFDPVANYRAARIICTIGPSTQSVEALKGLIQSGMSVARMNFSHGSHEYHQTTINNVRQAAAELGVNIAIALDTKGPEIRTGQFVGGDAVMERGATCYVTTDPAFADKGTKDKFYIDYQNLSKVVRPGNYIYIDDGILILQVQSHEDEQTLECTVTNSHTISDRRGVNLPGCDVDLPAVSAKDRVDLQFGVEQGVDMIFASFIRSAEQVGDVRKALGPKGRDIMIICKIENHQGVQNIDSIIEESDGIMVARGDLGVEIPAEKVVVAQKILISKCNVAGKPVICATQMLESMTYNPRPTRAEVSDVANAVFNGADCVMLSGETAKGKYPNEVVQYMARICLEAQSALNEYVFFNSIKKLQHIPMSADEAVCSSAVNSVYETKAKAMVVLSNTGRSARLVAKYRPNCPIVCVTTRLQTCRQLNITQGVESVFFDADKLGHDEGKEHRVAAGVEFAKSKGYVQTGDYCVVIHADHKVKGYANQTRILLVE
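Purified LmPK (0.1 nM) converted ADP (0.1 mM) to ATP with PEP (0.5 mM) in imidazole buffer pH 7.2 with KCl and MgCl2, 1 h at room temperature. ATP was read by Kinase-Glo luminescence; data normalized to uninhibited and no-enzyme controls.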
Giardia FBPA inh = Giardia lamblia aldolase inhibition. A8B2U2. purified Giardia FBPA. Potency, µM (highest dose often 59.6 µM), inactives show at the top dose activity, negative = inhibition, hits mostly inhibitors. 290,000 compounds, 0.71% hits. AID 2451; note: nearly all actives have a fitted effect of over 55% in size
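40 nM FBPA preincubated 10 min at RT with compound (up to 57.5 uM final), then substrate plus GAPDH/TPI/NAD/arsenate coupling and diaphorase/resazurin added. Fluorescence read after 20 min at RT, 525/598 nm.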
An asterisk follows results filed as active; ? = inconclusive; · = not tested or not shown. Hits are enriched below; roughly 1.3% of the tested compounds scored in any of these assays. Calls come from the whole dose curve; as a rule, active = well fitted curve in the direction sought with a large enough effect; inconclusive = small, poorly fitted or top-dose-only effect, or another doubt; inactive = no such curve, though single readings can be large; an effect the other way counts as inactive or inconclusive. Unless noted, % is set by controls: 0 for no effect and ±100 for the full control effect; potency is the fitted concentration of half-maximal effect.

SMILES	AMA1 RON2 block	AmpC no deterg	AmpC inh detg	LmPK inhibitor	Giardia FBPA inh
CCCc1nc(SC2CCCC2)c2c(=O)n(C)c(=O)n(C)c2n1	2%	35µM*	?	-7%	10%
CCOC(=O)C1CCN(Cc2ccc(O)c3ncccc23)CC1	9.5µM*	-13%	-7%	4%	?
N#CC1(NC(=O)CN2C(=O)c3ccccc3C2=O)CCCCC1	-10%	-8%	2%	·	·
COCCNC(=S)Nc1ccc2nc(N3CCCC3)cc(C)c2c1	20%	10µM*	-1%	-5%	1%
CCOc1ccccc1NC(=O)C1CCCN(S(=O)(=O)c2cccc3cccnc23)C1 (configuration not stated)	1%	5.6µM*	-4%	1%	0%
CCOC(=O)[C@]12CCCC=C1N(Cc1ccc(Cl)cc1Cl)C(=O)[C@H](CC(=O)NCC13CC4CC(CC(C4)C1)C3)C2	-1%	·	·	·	·
O=S(=O)(Nc1ccc(Br)cn1)c1ccc2ccccc2c1	1%	7.1µM*	-9%	0%	1%
CN(C)c1ccc(Sc2ccc3nc(N)nc(N)c3c2)cc1	10µM*	·	·	·	·
CC(C)=CCC1=C(OCC(=O)O)C(=O)c2ccccc2C1=O	-2%	-35%	8%	9%	1.3µM*
O=C(N1CCOCC1)n1nnc2ccccc21	-10%	13µM*	45µM*	0%	5%
COc1ccc(-c2[nH]n(-c3ccc([N+](=O)[O-])cc3)c(=O)c2C=NCCN2CCNCC2)cc1	·	-21%	?	16µM*	?
Cc1cccc(/C=N/NC(=O)c2ccc(NC(=O)c3ccc(F)cc3)cc2)n1	84%	18µM*	-1%	-5%	6%
O=C(Nc1ccc(-c2csc(Nc3cccc(C(F)(F)F)c3)n2)cc1)c1ccccc1	-4%	-51%	-5%	-4%	-7%
CN(C)c1ncccc1-c1nc2ccccc2s1	70%	-4%	-6%	-4%	5%
NC(=O)c1ccccc1N/C=C/C(=O)c1cccs1	0%	-14%	0%	16µM*	1%
Cc1ccsc1C(=O)N/N=C/c1ccc2c(c1)OCO2	21%	-15%	5%	11µM*	1%
COc1cc(/C=C2\SC(=S)N(NC(=O)c3ccc(O)cc3)C2=O)ccc1O	?	-47%	-3%	0%	-2%
COc1cc2c(cc1[N+](=O)[O-])-c1ccc([N+](=O)[O-])cc1C2=NO	-7%	·	·	·	·
O=C(NCc1ccccc1)C(c1ccc(-c2ccccc2)cc1)N1CCN(c2ccccc2F)CC1 (configuration not stated)	13%	·	·	·	·
CCOc1ccccc1N1CCN(C2=C(NS(=O)(=O)c3cccs3)C(=O)c3ccccc3C2=O)CC1	10µM*	-13%	?	-18%	?
CCC(C)Sc1nc2c(cnn2-c2ccc(C)c(C)c2)c(=O)[nH]1 (configuration not stated)	-2%	40µM*	-14%	-2%	-2%
CCN(CC)c1ccc(C(=O)NN)cc1	21%	-11%	0%	8%	-2%
Cc1cn(C)c(CC(=O)Nc2ccc(F)cc2Cl)c1C(=O)O	·	·	-6%	·	·
CN(C)c1ccc(C(CNS(=O)(=O)c2ccc(F)c(F)c2)c2c[nH]c3ccccc23)cc1 (configuration not stated)	14µM*	-40%	-5%	-3%	-3%
CCOC(=O)c1c(-c2ccccc2)oc2ccc(OCc3ccccc3Br)cc12	·	·	3%	·	·
SMILES	AMA1 RON2 block	AmpC no deterg	AmpC inh detg	LmPK inhibitor	Giardia FBPA inh
CC1(C)Cc2c(cnn2-c2ccccc2)C(NC(=O)CCN2CCCC2=O)C1 (configuration not stated)	-7%	18%	-12%	-4%	3%
Cc1cccc(N2CC(C(=O)NCc3ccco3)CC2=O)c1C (configuration not stated)	-4%	-13%	-1%	·	·
COc1cc2c(CCNC(C)=O)c[nH]c2cc1O	4.5µM*	·	·	·	?
C=CC(C)n1c(Br)nc2c1c(=O)[nH]c(=O)n2C (configuration not stated)	9%	-1%	7%	2%	-1%
Cc1cc(C)c(C)c(S(=O)(=O)ON2C(=O)c3ccccc3C2=O)c1C	-4%	-41%	56µM*	-25%	·
Cc1ccc(NC(=O)CSc2nc(N)c3c4c(sc3n2)CSC(C)(C)C4)cc1	-5%	-27%	?	2%	-6%
CCn1c2ccccc2c2cc(NC(=O)COC(=O)c3ccccc3F)ccc21	20%	-28%	-7%	-4%	5%
COCCCn1cc(CN2CC(N3CCSCC3)CS2(=O)=O)nn1 (configuration not stated)	27%	·	·	·	·
O=S(=O)(c1ccccc1)N1CCN(S(=O)(=O)c2ccc(F)cc2)CC1	-2%	-18%	-21%	6%	9%
CC(=O)NC(c1ccc(F)c(F)c1)c1nc(-c2cccs2)cs1 (configuration not stated)	-5%	·	·	·	·
CC1(C)Cc2ccccc2-c2n[nH]c(=S)n21	12%	-33%	-1%	7.1µM*	0%
Cc1ccc2nc(/C(C#N)=C\c3ccc(Oc4ccc([N+](=O)[O-])cn4)cc3)[nH]c2c1	24%	28µM*	-6%	5%	-4%
c1ccc(NCCC2OCC3(CO2)COC(CCNc2ccccc2)OC3)cc1 (configuration not stated)	-14%	·	·	·	·
Brc1ccc(-c2nc3ccccc3s2)s1	48%	-19%	-10%	28µM*	-2%
CCOc1ccc(/C=C/C(=O)c2ccccc2)cc1	0%	-24%	0%	16µM*	-2%
Cc1ccn2cc(-c3ccc(O)c(O)c3)nc2c1	2.5µM*	-15%	-1%	?	?
CC(=O)c1cccc(OCc2cc(C(=O)NCCC3=CCCCC3)no2)c1	-4%	-3%	-3%	-10%	·
CC(=O)OCC1=C(C(=O)O)N2C(=O)[C@@H](NC(=O)Cc3cccs3)[C@H]2SC1	0%	8.9µM*	7.1µM*	14%	?
O=C(N/N=C/c1ccc(Sc2ccccn2)o1)c1cccc([N+](=O)[O-])c1	8%	10µM*	?	1%	-22%
Cn1c2cc(Br)sc2c2cnn(Cc3ccc(F)cc3F)c(=O)c21	·	-8%	?	·	·
COc1ccc(/C(N)=N/OC(=O)c2ccco2)cc1	10%	-7%	?	11µM*	0%
c1ccc(C2Nc3ccccc3-c3nc4ccccc4n32)cc1 (configuration not stated)	7%	-59%	1%	12%	-10%
COc1ccc(-c2cc(C(=O)Nc3cc(OC)cc(C(=O)Nc4cccc(C(F)(F)F)c4)c3)[nH]n2)cc1	-1%	28µM*	-2%	2%	-1%

Screening results (PubChem BioAssay)
